Several values for one entry are separate records, joined by “and”; a condition that tells them apart may be missing. Identical values can stand only once. Results filed as inconclusive are left out. Activity calls are given as the source filed them. Calls come from the whole dose curve; as a rule, active = well fitted activation curve with a large enough effect; inconclusive = small, poorly fitted or top-dose-only effect; inactive = flat fitted curve, though single readings scatter.

This assay can be described thus: qHTS Assay for Identifying a Potential Treatment of Ataxia-Telangiectasia: SAR for Probe. The following applies: F2112 A-T fibroblasts, NCS-induced pKAP1 AlphaLISA. The text has this: NIH Chemical Genomics Center [NCGC] NIH Molecular Libraries Probe Centers Network [MLPCN] MLPCN Grant: MH089030-01 Assay Submitter (PI): Wei Zheng and Yosef Shiloh Ataxia-telangiectasia (A-T) is a devastating and progressive disease for which, there is no cure. Although A-T is a multisystem disease, it is stereotyped characterized by its neurological symptoms such as truncal ataxia, due to cerebellar cortical degeneration of the Purkinje and granule cells. Other symptoms of A-T are telangiectasias (dilated blood vessels), primary immunodeficiency, marked sensitivity to ionizing radiation (IR), chromosomal instability and predisposition to cancer. The underlying genetic cause of A-T is null mutations in the ATM (A-T mutated) gene. ATM is a nuclear serine/threonine kinase that functions as a master regulator of the cellular responses to double strand breaks (DSBs) in the DNA. Upon activation by DSBs, ATM phosphorylates a plethora of downstream targets, including KAP-1 on Ser82452. […] To screen for small molecules that will compensate for the loss of ATM in cells derived from A-T patients, we monitored KAP-1 phosphorylation as a readout for ATM-like activity using an AlphaLISA assay. […]
qHTS Assay Protocol: Step,Parameter,Value,Description 1. […] Readout, EnVision, EnVision plate reader. […] EnVision protocol for 1536-well AlphaScreen read (30ms excitation, 100ms read), about 10 min/plate.

In the case of `CC(=O)c1c(O)c(C)c(O)c(Cc2c(O)c3c(c(C(=O)/C=C/c4ccccc4)c2O)OC(C)(C)C=C3)c1O`, the Potency was 29.2 µM (active) and 10 µM (active).
